The results in this text go back to PubChem BioAssay.

The nature of assay [1]: liver-stage malaria parasite growth inhibition, primary screen, cell-based, HepG2, luciferase luminescence, HepG2 viability (AID 624349).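 Note: 100% = mean of DMSO negative control wells on the same plate.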 To be noted: P. berghei liver stage in HepG2, luciferase luminescence, concentration not given here; parasite load remaining: stronger effect = lower value; viability: measured here: HepG2 viability without parasites.
The nature of assay [2]: kinase inhibitors against Plasmodium liver-stage infection, cell-based, known kinase inhibitor set, luminescence, hepatoma host viability (AID 624392; call rule not given here;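 note: infected cells incubated roughly two days before readout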). As to conditions: Plasmodium liver stage in hepatoma cells, luciferase luminescence, concentration not given here; liver cell % of control: measured here: host liver cell viability; parasite % of control: stronger effect = lower value.

Assay [3] can be described thus: Cy5 fluorescence interference with SSB-bound oligo, artefact control for HCV NS3 helicase inhibitor project, biochemical, NIH Clinical Collection, E. coli SSB (AID 743268; call rule not given here).
Assay [4] concerns Hepatitis C virus NS3 helicase. The experiment in a line: HCV NS3 helicase inhibitors, primary screen, biochemical, fluorescence polarization, NIH Clinical Collection (AID 743270; call rule not given here). To be noted: NS3 helicase binding to Cy5-dT15 DNA, stronger effect = higher value, concentration not given here. For orientation: Fluorescence polarisation rises when a labelled molecule tumbles more slowly, as on binding a larger partner.

For assay [5], the target named is Single-stranded DNA-binding protein (Escherichia coli (strain K12)) (UniProt P0AGE0). The experiment in a line: E. coli SSB displacement from DNA, counter-screen for HCV NS3 helicase inhibitor project, biochemical, fluorescence polarization, NIH Clinical Collection (AID 743271; in the data active = inhibition above about 28%). As to conditions: stronger effect = higher value, concentration not given here.
A short description of assay [6]: fluorescence interference in NS3h assay format, artefact control for HCV NS3 helicase inhibitor project, biochemical, NIH Clinical Collection (AID 743272; call rule not given here;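 note: HCV NS3 helicase with a Cy5 labelled single stranded DNA probe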). As to conditions: fluorescence interference counterscreen, stronger effect = lower value. In general terms: Counterscreens check selectivity or assay interference.

Values joined by “and” are separate entries in the source; they are usually repeats but may differ in a detail not shown here. Equal values may be shown once. Active and inactive are the calls of the source. Cut-off read from the data, not from the text of the source, unless noted: active = parasite load remaining mostly below about 12% (no sharp cut-off); inactive = mostly above about 10%. Numbered stars: 1 amine (or outer) side, 2 acyl side, 3 side chain; on linkers, the order of the positions; unused ones are H or OH. Bridge positions count the residues as written; N and C are the ends. Square brackets hold non-standard residues; d marks the D form. Peptide text beside a SMILES is read from it. * marks the point of attachment. Heptanoyl(6-Me) = CC(C)CCCCC(=O)*; X3 = CC(C)C(CN[*:1])C(=O)[*:2]; Dab = NCC[CH](N)C(=O)O

Broadly, the viability is a read-out of living cells in per cent, often relative to untreated cells. As for `Cc1nc(-c2ccccc2)c(-c2ccncc2)o1`, in assay [1], the parasite load remaining is 46.9% (inactive) and the viability was 64.2%.
The corresponding values for `Cc1cc(Nc2nc(-c3ccccc3)nc3ccccc23)n[nH]1` are 33.3% (inactive) and 117%.
With `CC[n+]1c(/C=C/N(C)c2ccccc2)n(-c2ccccc2)c2ccc(-c3nc4ccccc4s3)cc21`, in assay [1], the parasite load remaining was 33.2% (inactive) and the viability is 152%.
The matching figures for `O=c1[nH]c(O)c2c1c1c3ccccc3nc1n1cncc21`: 34.3% (inactive) and 93.6%.
The corresponding values for `O=C(Nc1cccc(Nc2cc(Nc3cccc(C(F)(F)F)c3)ncn2)c1)C1CC1` are 48.9% (inactive) and 163%.
The matching figures for `O=C1NCCc2[nH]c(-c3ccnc(-c4cnc5ccccc5c4)c3)cc21`: 35.3% (inactive) and 77.1%.
Regarding `COc1cc(Nc2ncc3ccn(-c4cccc(CCC#N)c4)c3n2)cc(OC)c1OC`, in assay [1], the parasite load remaining is 50.6% (inactive) and the viability was found to be 164%.
The corresponding values for `N#Cc1c(-c2ccccc2)cc(-c2cc(Br)ccc2O)[nH]c1=O` are 30.2% (inactive) and 75.4%.
The matching figures for `Cn1cc(/C=C2\C(=O)Nc3ccc(S(N)(=O)=O)cc32)c2ccccc21`: 59.7% (inactive) and 106%.
The matching figures for `Cc1nc2cc3nc(-c4cccs4)cnc3cc2n1C`: 6.62% (active) and 168%.
With `CCCOc1ccc(/C=C2\SC(=O)NC2=O)cc1`, in assay [1], the parasite load remaining was 54.3% (inactive) and the viability came out at 111%.
With `O=c1c(-c2ccc(F)cc2)c(-c2ccncc2)[nH]n1-c1ccc(Cl)cc1`, in assay [1], the parasite load remaining is 36.4% (inactive) and the viability was found to be 68.5%.
`O=C1NC(=O)C(c2cn(CCCO)c3ncccc23)=C1c1cnccn1`: in assay [1], the parasite load remaining was 39.6% (inactive) and the viability is 97.4%.
The matching figures for `O=C1Nc2ccc(Cl)cc2/C1=C/c1cc(Cl)c(O)c(Cl)c1`: 28.5% (inactive) and 82.4%.
The corresponding values for `CNc1cc2c(Nc3cccc(Br)c3)ncnc2cn1` are 49.2% (inactive) and 157%.
For the compound `CCCCc1c(-c2ccc(O)cc2)[nH]c2nccnc12`, in assay [1], the parasite load remaining is 46.4% (inactive) and the viability was found to be 112%.
`CCCCc1c(-c2ccc(OC)cc2)[nH]c2nccnc12`: in assay [1], the parasite load remaining is 34.8% (inactive) and the viability is 106%.
`Cn1cnc2cc3c(Nc4cccc(Br)c4)ncnc3cc21`: in assay [1], the parasite load remaining was 14.5% (inactive) and the viability was determined as 165%.
The matching figures for `Cn1nc2c3c(cccc31)C(=O)c1ccccc1-2`: 28.1% (inactive) and 83.8%.
The matching figures for `NCCNc1ncc(C(N)=O)c(Nc2cccc(C(F)(F)F)c2)n1`: 37.1% (inactive) and 76.9%.
The matching figures for `COc1ccc(S(=O)(=O)Nc2ccccc2CN(C)C/C=C/c2ccc(Cl)cc2)cc1`: 36.4% (inactive) and 93.6%.
`O=C(O)Cc1c2ccccc2n2c1[nH]c(=O)c1ccccc12`: in assay [1], the parasite load remaining is 35.1% (inactive) and the viability was 170%.
The matching figures for `Cc1nc(N)sc1-c1ccnc(Nc2cccc([N+](=O)[O-])c2)n1`: 60.6% (inactive) and 87.6%.
With `N#CCCc1ccc2c(c1)-c1[nH]c3ccc([N+](=O)[O-])cc3c1CC(=O)N2`, in assay [1], the parasite load remaining is 64.4% (inactive) and the viability worked out at 120%.
The matching figures for `CC(C)n1cnc2c(NCc3ccccc3)nc(NCCCO)nc21`: 34.6% (inactive) and 118%.
The corresponding values for `CCN(CC)CCNC(=O)c1c(C)[nH]c(/C=C2\C(=O)Nc3ccc(Cl)cc32)c1C` are 49.7% (inactive) and 69.1%.
The corresponding values for `N#Cc1cnc2cnc(NCc3cccnc3)cc2c1NC1CCCCCC1` are 36% (inactive) and 65.1%.
With `N=c1ccn2c(n1)O[C@@H]1C2O[C@H](CO)[C@H]1O` (some centres undefined), in assay [1], the parasite load remaining is 234% (inactive) and the viability was 85%.
The matching figures for `O=c1[nH][nH]c2nnc(-c3c(-c4ccccc4)nn4ccccc34)cc12`: 41.8% (inactive) and 101%.
The corresponding values for `O=C1Nc2ccccc2/C1=C\c1c(Cl)[nH]c2ccccc12` are 35% (inactive) and 118%.
The matching figures for `O=C1NC(=NCc2cccs2)S/C1=C\c1ccc2ncccc2c1`: 27.7% (inactive) and 96.3%.
Regarding `CCCCCCOC(=O)[C@]1(O)C[C@@H]2O[C@@]1(C)n1c3ccccc3c3c4c(c5c6ccccc6n2c5c31)C(=O)NC4`, in assay [1], the parasite load remaining is 55.7% (inactive) and the viability amounted to 93.7%.
In the case of `N#Cc1cnc2cnc(NCc3cccnc3)cc2c1Nc1ccc(F)c(Cl)c1`, in assay [1], the parasite load remaining was 47.9% (inactive) and the viability was 84.2%.
The corresponding values for `CC(C)(C)c1ccc(S(=O)(=O)Nc2ccc(-n3ccnc3)cc2)cc1` are 37.4% (inactive) and 67.1%.
The corresponding values for `COc1cc2ncnc(Nc3ccc(NC(=O)c4ccccc4)cc3)c2cc1OC` are 41.1% (inactive) and 100%.
The matching figures for `O=C(Nc1ccncc1)Nc1c(Cl)cc(Cl)cc1Cl`: 41.9% (inactive) and 65.2%.
`CC(C)CCCCC(=O)NC(CCN)C(=O)NC(C(=O)NC(CCN)C(=O)NC1CCNC(=O)C(C(C)O)NC(=O)C(CCN)NC(=O)C(CCN)NC(=O)C(C(C)C)CNC(=O)C(CC(C)C)NC(=O)C(CCN)NC1=O)C(C)O` (centres undefined) ({Heptanoyl(6-Me)}-[Dab]T[Dab][Dab][Dab]L[X3][Dab][Dab]T; lactam 4-C; configuration not given here): in assay [1], the parasite load remaining is 68.1% (inactive) and the viability was 75.2%.
For the compound `COc1cc2nccc(Oc3ccc(NC(=S)NC(=O)c4ccccc4C)cc3)c2cc1OC`, in assay [1], the parasite load remaining is 22.3% (inactive) and the viability amounted to 80.3%.
As to `O=C1Cc2c([nH]c3ccc([N+](=O)[O-])cc23)-c2ccccc2N1`, in assay [1], the parasite load remaining was 65.2% (inactive) and the viability came to 128%. In assay [2], the liver cell % of control amounted to 82.9% and the parasite % of control is 65.2% (inactive).
With `COC1[C@@H](OC)C[C@H](C)[C@@H](OC)C2=CC(=O)C=C(NC(=O)/C(C)=C/C=C\C(OC)[C@@H](OC(N)=O)/C(C)=C/[C@@H]1C)C2=O` (some centres undefined), in assay [1], the parasite load remaining is 25.3% (inactive) and the viability is 84.1%.
As for `C=CC(=O)Nc1ccc(Oc2nc(Nc3ccc(N4CCN(C)CC4)cc3OC)ncc2Cl)cc1`, in assay [2], the liver cell % of control was determined as 97.7% and the parasite % of control was 126% (inactive).
Take `CC(C)C(CO)Nc1nc(Nc2ccc(C(=O)O)c(Cl)c2)c2ncn(C(C)C)c2n1` (centres undefined): in assay [2], the liver cell % of control was 52.3% and 72.3%; the parasite % of control is 13.7% (inactive) and 48.9% (inactive) and 114% (inactive).
As to `O=c1[nH]c2ccccc2c2ncnc(Nc3ccc(OC(F)(F)F)cc3)c12`, in assay [2], the liver cell % of control was found to be 101% and the parasite % of control is 119% (inactive).
For the compound `COc1ccc(-c2cnc3c(-c4ccsc4)cnn3c2)cc1`, in assay [1], the parasite load remaining is 16.9% (inactive) and the viability was determined as 67.4%.
One may read the inhibition as the drop in the measured response relative to a control, in per cent. For `CC[C@H]1OC(=O)[C@H](C)C(=O)[C@H](C)[C@@H](O[C@@H]2O[C@H](C)C[C@H](N(C)C)[C@H]2O)[C@](C)(OC)C[C@@H](C)C(=O)[C@H](C)[C@@H]2N(CCCCn3cnc(-c4cccnc4)c3)C(=O)O[C@@]21C`, the parasite load remaining in assay [1] is 32.3% (inactive). For the same compound, the viability in assay [1] came to 63.9%. Also, the fluorescence ratio in assay [3] is 0.97 (inactive); in assay [6] it was 0.92 (inactive). The values for the inhibition in assay [4] and in assay [5] were -9.83% (inactive) and 1.18% (inactive), respectively.
In the case of `CCOC(=O)c1c(C)[nH]c(/C=C2\C(=O)Nc3ccccc32)c1C`, in assay [1], the parasite load remaining is 39.2% (inactive) and the viability worked out at 69.8%.
The matching figures for `COc1cc2ncnc(Nc3ccc(OCc4ccccc4)cc3)c2cc1OC`: 51.2% (inactive) and 119%.
For `COc1cc(C(=O)NC2CCN(C)CC2)ccc1Nc1ncc2c(n1)N(Cc1ccccc1)CCC(=O)N2C`, in assay [2], the liver cell % of control is 97.7% and the parasite % of control was 579% (inactive).
The matching figures for `CCN1CCN(Cc2ccc(NC(=O)c3cc(NC(=O)C(=O)c4c[nH]c5ccccc45)cc(OC)c3)cc2C(F)(F)F)CC1`: 92.9% and 85.7% (inactive).
The corresponding values for `COc1ccc(CNc2nc(NCc3ccc(OC)cc3)c3ncn(C4CCCC4)c3n2)cc1` are 90.6% and 265% (inactive).
`Cc1ccc(C(=O)Nc2cccc(C(F)(F)F)c2)cc1Nc1ncnc2nc[nH]c12`: in assay [2], the liver cell % of control turned out to be 108% and the parasite % of control was 64.6% (inactive).
`NS(=O)(=O)c1ccc(N=Nc2c(O)[nH]c3ccc(Br)cc23)cc1`: in assay [1], the parasite load remaining is 34% (inactive) and the viability came out at 161%.
The corresponding values for `Nc1n[nH]c(N)c1N=Nc1ccc(O)cc1` are 23.7% (inactive) and 93.1%.
As for `C=CC(=O)Nc1cccc(N2C(=O)N(c3c(Cl)c(OC)cc(OC)c3Cl)Cc3cnc(NCCCCN(CC)CC)nc32)c1`, in assay [2], the liver cell % of control is 104% and the parasite % of control was 107% (inactive).
The corresponding values for `OCCCNc1nccc(-c2cc(Nc3cccc(Cl)c3)ncn2)n1` are 81.8% and 176% (inactive).
On to `O=C(Nc1cccc(Nc2nccc(Nc3cccc(C(F)(F)F)c3)n2)c1)C1CC1`, for which, in assay [1], the parasite load remaining is 36.9% (inactive) and 34.4% (inactive); the viability was 99.7% and 89.6%.
`CC(C)n1cnc2c(Nc3cccc(Cl)c3)nc(NCCO)nc21`: in assay [1], the parasite load remaining is 37.9% (inactive) and the viability was 90.9%.
Turning to `CC(C)n1cnc2c(NCc3ccccc3)nc(NCc3ccccc3)nc21`, in assay [2], the liver cell % of control stood at 91.8% and the parasite % of control was 83.2% (inactive).
On to `Cc1ccc(C(=O)Nc2cccc(C(F)(F)F)c2)cc1NC(=O)c1nccn1C`, for which, in assay [2], the liver cell % of control came to 99.8% and the parasite % of control was 33.1% (inactive).
